Assay outcomes as filed in PubChem BioAssay.
A selection: hits, their analogues and other compounds. The true share with any hit is near 9%.
HPGD inh: qHTS Assay for Inhibitors of HPGD (15-Hydroxyprostaglandin Dehydrogenase); 15-hydroxyprostaglandin dehydrogenase [NAD(+)] (Homo sapiens), P15428; purified HPGD, NADH fluorescence kinetic, PGE2 substrate; Potency, µM, most hits filed as inhibitors; actives 4.3% (n = 150,000); active = well fitted inhibition curve with a large enough effect, not every such curve was filed as active; inconclusive = small, poorly fitted or top-dose-only effect, or another doubt; inactive = no such curve, though single readings can be large or run the other way
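20 nM HPGD preincubated 15 min at room temperature with compound in 50 mM Tris-HCl pH 8, 0.01% Tween 20. Started with 1 mM NAD+ and 30 uM prostaglandin E2; NADH fluorescence (360/450 nm) read 5 times over 30-s intervals, last minus first.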
IMPase Li inh: qHTS Assay for Identifying the Cell-Membrane Permeable IMPase Inhibitors: Potentiation with Lithium; actives 0.35% (n = 210,000); CHO-M1 cells, IP1 TR-FRET (IP-One), carbachol + lithium; Potency, µM (series often up to 59.4 µM), most hits filed as inhibitors;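 note: IP1 builds up when IMPase is blocked and the TR-FRET signal falls; nearly all actives have a fitted effect of over 50% in size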
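Test compounds were applied to CHO-M1 cells previously cultured for 16–30 h at 2000 per well. A small lithium amount accompanied them; after 30 min at 37C, IP1 was quantified by TR-FRET.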
Lamin A splicing: qHTS Assay for Modulators of Lamin A Splicing; HeLa LMNA splicing GFP/RFP minigene ratio, 48 h; Potency, µM (top dose mostly 46.1 µM), actives largely listed as inhibitors; actives 0.01% (n = 200,000); AID 1487, 2009; active = well fitted inhibition curve with a large enough effect in the signal ratio, with a control signal flat, not every such curve was filed as active; inconclusive = small, poorly fitted or top-dose-only effect, or effect the other way, or a change in a side signal; the % refers to the signal ratio
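S3 HeLa stable clones carrying a lamin A-EGFP splicing minigene plus DsRed2 were seeded at 600 cells/well in Opti-MEM with 2% FBS, pin-dosed and incubated 48 h at 37°C. Acumen cytometry (488 nm) gave the GFP/RFP total-intensity ratio.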
KinaseGlo FLuc: Counterscreen for Luciferase (Kinase-Glo TM) Inhibition; Luciferin 4-monooxygenase (Photuris pensylvanica), Q27757; actives 0.28% (n = 200,000); AID 1379, 2008; Potency, µM (top dose mostly 38.3 µM), usual class: inhibitors; Kinase-Glo luciferase, ATP luminescence, 8 min; note: nearly all actives have a fitted effect of over 60% in size
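Compound is pinned into ATP-containing buffer (10 uM ATP, imidazole pH 7.2, 7 mM MgCl2). Kinase-Glo luciferase reagent is then added. Light output is recorded following an 8-min room-temperature incubation.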
ALDH1A1 block: qHTS Assay for Inhibitors of Aldehyde Dehydrogenase 1 (ALDH1A1) | Potency, µM (highest dose often 75.3 µM), most hits filed as inhibitors | actives 7.3% (n = 220,000) | Purified ALDH1A1, NADH fluorescence, propionaldehyde substrate; active = well fitted inhibition curve with a large enough effect, not every such curve was filed as active; inconclusive = small, poorly fitted or top-dose-only effect, or another doubt; inactive = no such curve, though single readings can be large or run the other way
Target sequence (P00352 whole entry, looked up): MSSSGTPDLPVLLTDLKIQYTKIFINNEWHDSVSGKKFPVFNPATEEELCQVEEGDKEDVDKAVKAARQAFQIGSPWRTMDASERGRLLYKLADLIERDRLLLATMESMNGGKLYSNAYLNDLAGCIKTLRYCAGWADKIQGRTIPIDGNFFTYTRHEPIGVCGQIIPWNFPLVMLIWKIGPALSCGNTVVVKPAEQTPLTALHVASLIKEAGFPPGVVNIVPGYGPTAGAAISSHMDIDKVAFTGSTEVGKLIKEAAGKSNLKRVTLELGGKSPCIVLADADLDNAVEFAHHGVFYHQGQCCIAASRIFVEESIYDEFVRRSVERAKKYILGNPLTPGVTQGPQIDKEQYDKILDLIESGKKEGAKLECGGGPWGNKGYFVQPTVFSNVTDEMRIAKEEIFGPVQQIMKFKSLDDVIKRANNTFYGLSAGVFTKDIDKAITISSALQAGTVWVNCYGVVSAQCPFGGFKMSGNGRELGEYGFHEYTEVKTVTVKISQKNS
Hits are given with their value; – = inactive; ? = inconclusive; · = no result shown; [ ] = remark or other dose. Unless noted, calls come from the whole dose curve; as a rule, active = well fitted curve in the direction sought with a large enough effect; inconclusive = small, poorly fitted or top-dose-only effect, or another doubt; inactive = no such curve, though single readings can be large; an effect the other way counts as inactive or inconclusive.

SMILES | HPGD inh | IMPase Li inh | Lamin A splicing | KinaseGlo FLuc | ALDH1A1 block
COCCNS(=O)(=O)c1ccc(-c2ccc(S(=O)(=O)NCCOC)cc2)cc1 | 11.2µM | – | ? | – | ?
Cc1ccc2c(C(=O)CNc3nncs3)c(C)[nH]c2c1 | · | · | · | · | –
CC1(C)CC(=O)C(C=Nc2ccc(N)cc2)=C(O)C1 | · | – | · | – | 11.2µM
CN(C)c1ccc(C2N([C@H](C#N)c3ccc(N(C)C)cc3)CCCN2[C@@H](C#N)c2ccc(N(C)C)cc2)cc1 (stereo partly drawn) | – | – | · | –[7.66 µM] | 1µM
CCOCCCNC(=O)c1cn(CC(C)C)c(=O)c2cc(OC)c(OC)cc12 | – | – | – | – | 20µM
CC(=O)c1cccc(NC(=O)c2ccco2)c1 | – | – | ? | – | –
CC1C(=O)CC(c2ccco2)NC1c1ccco1 (stereo not drawn) | ? | – | – | – | ?
CCCN1C(=O)/C(=C/c2nc3ccccc3c(=O)[nH]2)c2ccccc21 | – | – | – | – | 2.5µM
O=C(OCn1ncc(Br)c(Br)c1=O)c1ccccc1Cl | ? | ? | ? | – | 0.4µM
O=C(c1ccc(F)cc1)C1CCN(CCn2c(=S)[nH]c3ccccc3c2=O)CC1 | 14µM | – | · | – | –
S=C(NNc1cccc(Cl)c1)NC1CCCCC1 | · | – | ? | – | 25µM
CCCCCCCSc1nnc(-c2ccccc2N)c(=O)[nH]1 | · | – | · | – | –
Cc1ccc(C2CC(=O)Oc3ccc(C(C)(C)C)cc32)cc1 (stereo not drawn) | – | – | · | – | –
CC(=O)c1cccc(S(=O)(=O)NCC(c2ccco2)N2CCCCC2)c1 (stereo not drawn) | – | – | – | – | 11.2µM
c1cncc(-c2nn3c(Cn4nnc5ccccc54)nnc3s2)c1 | 13µM | – | ? | – | 7.1µM
COc1cc(C)c(C(C)C)cc1S(=O)(=O)N1CCOCC1 | – | – | – | – | 3.2µM
Cc1cc(C(=O)C[N+]2(C)CCOCC2)c(C)n1-c1ccc(Br)cc1 | · | – | –[9.22 µM] | – | –
O=C1C(c2c(O)[nH]c3ccccc23)=Nc2ccccc21 | · | – | – | · | –
CC(=O)N1CCN(c2ccc(NC(=O)c3ccc(N4CCCC4)c([N+](=O)[O-])c3)cc2Cl)CC1 | – | – | – | – | 7.9µM
COc1cc(/C=C2\SC(=O)N(CC(=O)Nc3cccc(C)c3)C2=O)cc([N+](=O)[O-])c1O | · | – | · | – | 22µM
O=C(O)c1ccccc1Cl | – | – | · | · | ?
COc1ccc(NC(=O)N2CCCC3(CCN(S(C)(=O)=O)CC3)C2)cc1 | – | – | · | – | –
O=C(CC12CCC(CC1)C2)NCc1ccc2c(c1)OCO2 | 15.8µM | – | – | – | –
CCCCCCCC(=O)O[C@H](CC(=O)O)C[N+](C)(C)C | – | – | · | – | –
CCCCC[C@H](O)/C=C/[C@H]1OC(O)C[C@H](O)[C@@H]1C/C=C\CC(=O)O (stereo partly drawn) | – | – | · | – | –
O=C(CSc1nccc(=O)[nH]1)Nc1ccc(Br)c(Cl)c1 | 32µM | – | ? | – | ?
CC(C)COCC(O)CCC(=O)NNC(=S)Nc1ccccc1 (stereo not drawn) | – | – | – | – | –
COc1ccc2ccc3c(c2c1)N=C[C@]1(O3)N(C)c2ccccc2C1(C)C | 31.6µM | – | ? | – | ?
COc1ccc(CNC(=O)/C=C/c2ccco2)cc1OC | · | – | · | – | 3.5µM
Cn1c(C2=C(O)CN(c3ccccc3)C2=N)nc2ccccc21 | · | – | – | – | –
